Assay results: PubChem BioAssay (NCATS)
Inconclusive results are not listed. Calls of active or inactive are those of the source. Calls come from the whole dose curve; as a rule, active = well fitted cell-killing curve with a large enough effect; inconclusive = small, poorly fitted or top-dose-only effect, or effect the other way; inactive = no such curve, though single readings can be large or run the other way.
Potency is the fitted concentration of half-maximal effect.

Assay: Quantitative High-Throughput drug screen in 47 multiple myeloma cell lines against the NCATS MIPE library collection: XG1_PLB cell viability assay (AID 1919866); note: nearly all actives have a fitted effect of over 35% in size
Conditions: CellTiter-Glo ATP, 48 h; series mostly up to 45.8 µM
How it was run: (§1)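 MIPE 4.0 approved/investigational drugs; 500 cells/well; 48 h 37 °C humidified 5% CO2; CTG luminescence readout; DMSO = 100%, media = 0% viability.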
In the case of `N#C[C@H](O[C@@H]1O[C@H](CO[C@@H]2O[C@H](CO)[C@H](O)[C@H](O)[C@H]2O)[C@H](O)[C@H](O)[C@H]1O)c1ccccc1`, the Potency is reported as 23.5 µM (active). For `CC1(N2CCC(n3c([C@@H]4CCCNC4)nc4ccccc43)CC2)CCCCCCC1`, the Potency was 18.7 µM (active). For `C[C@@H]1[C@H](O)[C@@H](C)C=CC=CCCC=CC=CC=CC=C[C@H](O[C@H]2O[C@@H](C)[C@H](O)[C@@H](N)[C@@H]2O)CC2O[C@](O)(C[C@@H](O)[C@H](O)CC[C@@H](O)C[C@@H](O)C[C@@H](O)CC(=O)O[C@H]1C)C[C@H](O)[C@H]2C(=O)O`, the Potency was “inactive”. For `C[C@@H]1CC[C@H]2[C@@H](C)C(=O)O[C@@H]3O[C@@]4(C)CC[C@H]1[C@]32OO4`, the Potency was 5.9 µM (active). For `NC1=NC(=O)N2CC12` (centres undefined), the Potency was 11.8 µM (active). In the case of `C[C@]12Cc3cn[nH]c3C[C@@H]1CC[C@@H]1[C@H]2CC[C@@]2(C)[C@H]1CC[C@]2(C)O`, the Potency is reported as “inactive”. For `CC1=C(O)C(=O)C=C2C1=CC=C1[C@@]2(C)CC[C@@]2(C)[C@@H]3C[C@](C)(C(=O)O)CC[C@]3(C)CC[C@]12C`, the Potency was 0.59 µM (active). In the case of `CC=C(C)C(=O)O[C@H]1C(C)=C2[C@@H]3OC(=O)[C@@](C)(O)[C@@]3(O)[C@@H](OC(=O)CCC)C[C@](C)(OC(C)=O)[C@@H]2[C@@H]1OC(=O)CCCCCCC`, the Potency is reported as 0.0469 µM (active). In the case of `CN1CCN(c2ccc([N+](=O)[O-])c3no[n+]([O-])c23)CC1`, the Potency is reported as 20.9 µM (active). In the case of `C[C@]12CCC(=O)C(O)=C1CC[C@@H]1[C@H]3CCC(=O)[C@@]3(C)CC[C@@H]12`, the Potency is reported as “inactive”. With `COc1ccc2c(c1)[C@]13CCCCC1C(C2)N(C)CC3` (some centres undefined) the Potency was “inactive”. For `C#CC1(O)CCC2C3CCC4=CC(=O)CCC4(C)C3CCC21C` (centres undefined), the Potency was “inactive”. In the case of `CCOP(=O)(OCC)C(C)NC(=O)N(CCCl)N=O` (centres undefined), the Potency is reported as “inactive”. In the case of `C=C[C@@H]1CN2CCC1C[C@H]2[C@H](O)c1ccnc2ccccc12` (some centres undefined), the Potency is reported as 16.6 µM (active).

Assay: Quantitative High-Throughput drug screen in 47 multiple myeloma cell lines against the NCATS MIPE library collection: VP6_DJ cell viability assay (AID 1919867); note: nearly all actives have a fitted effect of over 40% in size
Conditions: ATP luminescence, 48 h; series mostly up to 45.8 µM
How it was run: as §1
In the case of `CCOC(=O)c1cncn1[C@H](C)c1ccccc1`, the Potency is reported as “inactive”. In the case of `N#C[C@H](O[C@@H]1O[C@H](CO[C@@H]2O[C@H](CO)[C@H](O)[C@H](O)[C@H]2O)[C@H](O)[C@H](O)[C@H]1O)c1ccccc1`, the Potency is reported as 18.7 µM (active). For `CC1(N2CCC(n3c([C@@H]4CCCNC4)nc4ccccc43)CC2)CCCCCCC1`, the Potency was 14.8 µM (active). For `CN(C)NC(=O)CCC(=O)O`, the Potency was 16.6 µM (active). With `O=c1[nH]c2ccccc2n1C1CCN(Cc2ccc(-c3[nH]c4cc5ncnc5cc4nc3-c3ccccc3)cc2)CC1` the Potency was 9.35 µM (active). With `C[C@@H]1[C@H](O)[C@@H](C)C=CC=CCCC=CC=CC=CC=C[C@H](O[C@H]2O[C@@H](C)[C@H](O)[C@@H](N)[C@@H]2O)CC2O[C@](O)(C[C@@H](O)[C@H](O)CC[C@@H](O)C[C@@H](O)C[C@@H](O)CC(=O)O[C@H]1C)C[C@H](O)[C@H]2C(=O)O` the Potency was “inactive”. For `CC(=Cc1csc(C)n1)[C@@H]1C[C@H]2O[C@@H]2CCC[C@H](C)[C@@H](O)[C@@H](C)C(=O)C(C)(C)[C@@H](O)CC(=O)O1`, the Potency was “inactive”. With `Cc1[nH]nc2ccc(-c3cncc(OC[C@@H](N)Cc4c[nH]c5ccccc45)c3)cc12` the Potency was 0.296 µM (active). With `C[C@@H]1O[C@@H](O[C@@H]2C=C3CC[C@@H]4[C@@H](CC[C@]5(C)[C@H](c6ccc(=O)oc6)CC[C@@]45O)[C@@]3(C)CC2)[C@H](O)[C@H](O)[C@H]1O` the Potency was 0.0118 µM (active). In the case of `CC[C@@]1(O)C(=O)OCc2c1cc1n(c2=O)Cc2cc3ccccc3nc2-1`, the Potency is reported as 0.166 µM (active). In the case of `NC1=NC(=O)N2CC12` (centres undefined), the Potency is reported as 14.8 µM (active). With `CC1=C(O)C(=O)C=C2C1=CC=C1[C@@]2(C)CC[C@@]2(C)[C@@H]3C[C@](C)(C(=O)O)CC[C@]3(C)CC[C@]12C` the Potency was 0.935 µM (active). For `CC=C(C)C(=O)O[C@H]1C(C)=C2[C@@H]3OC(=O)[C@@](C)(O)[C@@]3(O)[C@@H](OC(=O)CCC)C[C@](C)(OC(C)=O)[C@@H]2[C@@H]1OC(=O)CCCCCCC`, the Potency was 0.0526 µM (active). With `COCC1(CO)C(=O)C2CCN1CC2` (centres undefined) the Potency was 4.18 µM (active). In the case of `CN1CCN(c2ccc([N+](=O)[O-])c3no[n+]([O-])c23)CC1`, the Potency is reported as 14.8 µM (active). With `COc1cc([C@@H]2c3cc4c(cc3[C@@H](O)C3COC(=O)C32)OCO4)cc(OC)c1O` (some centres undefined) the Potency was 0.0526 µM (active). With `C#CC1(O)CCC2C3CCC4=CC(=O)CCC4(C)C3CCC21C` (centres undefined) the Potency was “inactive”. In the case of `C=C[C@@H]1CN2CCC1C[C@H]2[C@H](O)c1ccnc2ccccc12` (some centres undefined), the Potency is reported as 26.4 µM (active). For `CCN1CCN(C(=O)Cc2ccc(Nc3ncc(F)c(Nc4ccc(C(=O)Nc5ccccc5Cl)cc4)n3)cc2)CC1`, the Potency was 2.64 µM (active). For `COc1ccc2c(c1)CN(C)CC2c1ccc(Cl)c(Cl)c1` (centres undefined), the Potency was 14.8 µM (active).
